Experimental data from PubChem BioAssay AID434973 (Sanford-Burnham Center for Chemical Genomics, 2010).
The whole screen tested about 330,000 compounds, of which about 4,900 (1.5%) were called active. The full list was thinned out, with actives kept by preference. A number with no mark means an inactive call.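 The calls were made as follows: active = inhibition above about 50% at the single test dose (limit read from the data); inactive = the rest.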

Target: Sentrin-specific protease 7 (Homo sapiens) (UniProt Q9BQF6)
Experiment: blockers of human SENP7 peptidase activity – biochemical, luminescence, uHTS, primary screen (AID 434973);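 also: plate controls were DMSO with enzyme for no effect and no enzyme buffer wells for full effect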
Conditions: recombinant SENP7, Z-RLRGG-aminoluciferin luminescence, 40 min; at 5 µM; stronger effect = higher value

Row | SMILES | inhibition
1 | Cc1cccc(-n2c(C)cc(/C=N\NC(=O)c3cccs3)c2C)c1 | -3.16%
2 | CCc1ccc(OCC(O)CN2CCN(CCO)CC2)cc1 (stereo not drawn) | 7.06%
3 | COc1cc(SC)ccc1C(=O)N(Cc1ccccc1)c1ccccc1 | -1.54%
4 | O=C(NCCc1cccc(F)c1)C1CCCN(c2nc3ccccc3s2)C1 (stereo not drawn) | 7.46%
5 | C/C(=N\NC(=O)c1ccc(C)cc1)C1C(=O)c2ccccc2C1=O | 77.1% (active)
6 | COc1ccc(NS(=O)(=O)c2cc(C(=O)Nc3ccccc3C(=O)O)ccc2C)cc1 | 9.65%
7 | O=c1ccnc(Nc2ccc(Cl)cc2)[nH]1 | 3.66%
8 | COc1ccccc1OCc1nc2ccccc2s1 | 97.3% (active)
9 | CNc1nc(Nc2ccc(C)c(Cl)c2)nc(N)c1[N+](=O)[O-] | 99.9% (active)
10 | O=C(Nc1ccc(-c2nnc(-c3ccccc3)o2)cc1)C1CCCO1 (stereo not drawn) | 60.2% (active)
11 | CN(Cc1ccc(F)cc1Cl)S(=O)(=O)c1cccs1 | -5.99%
12 | FC(F)(F)c1ccnc(Oc2ccc(C3=NCCS3)cc2)c1 | 67.2% (active)
13 | CC(C)C(=O)Nc1cccc(C(=O)Nc2ccc3c(c2)OCO3)c1 | 34.3%
14 | Cc1cc(C(=O)NNC(=O)c2ccccc2O)c(C)o1 | 9.67%
15 | COc1cccc(/C=N\Nc2nncc(-c3ccccc3)n2)c1 | 24.7%
16 | COc1ccc(OC)c2sc(NC(=O)C3COc4ccccc4O3)nc12 (stereo not drawn) | -4.59%
17 | COc1ccc(-c2cn3cccnc3n2)cc1 | 1.35%
18 | O=c1ccc2cc(S(=O)(=O)NCCCc3ccccc3)ccc2[nH]1 | 4.36%
19 | COc1ccc(-c2csc(Nc3ccccn3)n2)cc1 | 86.2% (active)
20 | O=C(NCCC1=CCCCC1)c1ccc(-n2cncn2)cc1 | -9.22%
21 | Cc1ccc(OC(=O)c2cc3ccccc3o2)cc1 | 80.7% (active)

Row | SMILES | inhibition
22 | CN1C(=O)/C(=N/OC(=O)c2ccccc2Br)c2ccccc21 | 4.98%
23 | Cc1cc(=O)n2[nH]c(-c3cccc(Cl)c3)cc2n1 | 1.33%
24 | CC(C(=O)Nc1ccc(S(=O)(=O)N2CCCC2)cc1)N(C)Cc1ccc(F)cc1 (stereo not drawn) | 8.65%
25 | CCN1CCN(c2nc(Nc3cccc(F)c3)nc(N)c2[N+](=O)[O-])CC1 | -8.75%
26 | NC(=O)c1ccccc1N=Cc1ccc2ccccc2c1 | 66.6% (active)
27 | O=C(Nc1cccc(C(=O)N2CCCC2)c1)c1ccccc1 | -13%
28 | Cc1ccn2c(=O)c(C(=O)NCCC3=CCCCC3)c(O)nc2c1 | 9.74%
29 | CC(Oc1ccc(F)cc1F)C(=O)/C=C/N(C)C (stereo not drawn) | 11.5%
30 | Cc1c(Cl)c([N+](=O)[O-])nn1Cc1ccc(C(=O)N/N=C\c2cc(Cl)ccc2O)o1 | 10.1%
31 | CN(Cc1ccccc1)C(=O)c1cccc(C(=O)N(C)Cc2ccccc2)c1 | 0.789%
32 | CO[C@@H]1[C@@H](OC(N)=O)[C@@H](O)C(Oc2ccc3c(O)c(NC(=O)c4ccc(O)c(CC=C(C)C)c4)c(=O)oc3c2C)OC1(C)C (stereo partly drawn) | -1.54%
33 | N#C/C=C/N1CCN(Cc2ccc3c(c2)OCO3)CC1 | -6.74%
34 | O=C(O)c1cc2ccccc2c(=O)s1 | -3.56%
35 | CC(=O)Nc1cccc(-c2nc3ccccc3s2)c1C | -8.72%
36 | COc1cc(C(=O)OCC(=O)NC23CC4CC(CC(C4)C2)C3)cc(OC)c1OC | 7.88%
37 | CCc1cc(C(=O)Nc2nnc(C3CC3)s2)sc1C | -5.93%
38 | Cc1ccc(CCCOC(=O)C[N+]2(C)CCCC2)cc1 | 8.46%
39 | S=C(Nc1ccc2c(c1)OCO2)N1CCCC1 | -4.52%
40 | O=[N+]([O-])c1c(NCCO)cc(Sc2nc3ccccc3s2)c2nonc12 | 79.2% (active)
41 | CCOc1cc(NC(=O)CCl)c(OCC)cc1NC(C)=O | 5.15%
42 | Cc1cccc(NC(=O)c2ccc3ccccc3n2)n1 | 78.7% (active)

Row | SMILES | inhibition
43 | O=C(COC(=O)CNS(=O)(=O)c1ccc(F)c(F)c1F)NC1CCCC1 | 4.55%
44 | CCn1ccnc1CN(C)Cc1nc(-c2ccc3c(c2)OCO3)no1 | 3.04%
45 | O=C(CN1CCN(c2ccccc2F)CC1)c1ccc2c(c1)OCO2 | 8.23%
46 | Cc1ccc2sc(NNC(=O)c3ccc4c(c3)OCCO4)nc2c1C | 2.93%
47 | CCC(C)(C(=O)NC1CCCC1)N(C(=O)CNC(C)=O)c1ccc(C)cc1 (stereo not drawn) | -2.07%
48 | CCOc1ccc(C(=O)COC(=O)c2ccc(-n3cnnn3)cc2)cc1 | -0.201%
49 | CCC1CCCCN1CCNC(=O)c1[nH]c(C)c(C(C)=O)c1C (stereo not drawn) | 0.149%
50 | Cc1cc(C)c(OCC(=O)N(Cc2cccs2)C2CCS(=O)(=O)C2)c(C)c1 (stereo not drawn) | 0.829%
51 | O=C(Oc1ccc([N+](=O)[O-])cc1)c1ccc2ccccc2n1 | -9.28%
52 | Cc1cccc(C)c1NC(=O)CNC(=O)c1ccc2c(c1)OCCO2 | -14.1%
53 | COc1ccccc1-c1nnc(NC(=O)c2ccc3ncsc3c2)o1 | 4.87%
54 | O=C(Nc1cccnc1Cl)c1cc(-c2cccc(Cl)c2)on1 | -0.404%
55 | COC(=O)c1sc(NC(=O)c2ccc(OC)cc2OC)nc1C | 101% (active)
56 | Cc1ccc(NC(=O)CN2CCc3ccccc3C2)cc1 | -5.44%
57 | O=C(Nc1ccc2c(c1)CCC2)c1ccc(Br)s1 | 69.4% (active)
58 | CCC(C(=O)NC1CCCC1)N(C(=O)c1snc(C(N)=O)c1N)c1ccc2c(c1)OCCO2 (stereo not drawn) | 5.07%
59 | Cn1c(Nc2cccc(Cl)c2)nc2ccccc21 | 4.17%
60 | O=C(CSc1nnc(COc2ccc(Cl)cc2)n1Cc1ccco1)N1CCNC1=O | -0.0156%
61 | O=C(Nc1cc(=O)[nH]c2ncnn12)c1ccccc1Cl | 10.9%
62 | Cc1ccc(-n2cc3ccc([N+](=O)[O-])cc3n2)cc1 | 87.9% (active)
63 | Cc1ccc(NC(=O)c2ccccn2)cc1S(=O)(=O)N1CCOCC1 | -1.52%

Row | SMILES | inhibition
64 | COc1ccc(C(=O)Nc2cc(C)c(NC(=O)c3ccccc3OC)cn2)cc1 | 9.47%
65 | CC(C)(C)NS(=O)(=O)c1ccc(NC(=O)C2CCCO2)cc1 (stereo not drawn) | 3.51%
66 | COC(=O)c1sc(NC(=S)NC(=O)c2ccc(C)cc2)nc1C | 9.77%
67 | O=C(NCc1cccc(Cl)c1)C1=CC=CN2CCS(=O)(=O)N=C12 | -0.294%
68 | CSc1nsc(NC(=O)Nc2ccccc2)n1 | 34.9%
69 | CCOC(=O)CSc1nnc(-c2cccc(Br)c2)o1 | -6.07%
70 | CCCOc1ccc(C(=O)NCCc2ccccc2)cc1 | 78.1% (active)
71 | CCC(C)CCN1CCN=C1N(C)C (stereo not drawn) | 9.82%
72 | CNC(=O)c1sc(NCc2ccccc2OC)nc1C | 6.9%
73 | O=C1/C(=C/c2cccs2)CCC1C1CCCC1 (stereo not drawn) | 70% (active)
74 | COC(=O)c1cc(NC(=O)CN2CCN(C(C)=O)CC2)cc(C(=O)OC)c1 | 11.3%
75 | Cc1ccc(-n2c(-c3ccc(Cl)cc3)n[nH]c2=S)cc1 | -0.859%
76 | Cc1ccsc1C(=O)N/N=C/c1ccc([N+](=O)[O-])cc1 | 80.9% (active)
77 | CCN(CC)C(=O)CSc1ncnc2c1cnn2-c1ccccc1 | 2.6%
78 | CCOC(=O)N1CCC(NC(=O)CN2C(=O)COc3ccc(C(C)(C)C)cc32)CC1 | -10.5%
79 | Cc1[nH]n(C(N)=S)c(=O)c1N=Nc1ccc(Cl)cc1Cl | 51.8% (active)
80 | Cc1ccn(C(CC(=O)c2ccc(Br)cc2)C(=O)O)n1 (stereo not drawn) | 4.97%
81 | CCC1C/C(=C/c2cccs2)C(=O)/C(=C/c2cccs2)C1 (stereo not drawn) | 1.12%
82 | Cc1cc(C)nc(SCc2cn3c(C)cc(C)nc3n2)n1 | 3.49%
83 | CN(C)c1ccc(-c2nnc(-c3cccnc3)o2)cc1 | 8.14%
